Many of the other results were omitted from the sample, so hits are more common in it than they were.
miR-122 inh: miR-122 suppressors via Renilla sensor increase, primary screen, cell-based, Huh7 psiCHECK-miR122, Renilla luciferase, single point; actives 0.14% (n = 340,000); 48 h; activation, % at 12.5 µM; AID 623901, 2012;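 active means mean activation of 30% or more, with every replicate also reaching 30%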;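 further: 0% = median of neutral control wells and 100% = median of positive control wells; higher luciferase signal means stronger suppression of miR-122 activity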
* hit, by the source's call.

SMILES	miR-122 inh
C[C@H](CO)N1C[C@H](C)[C@@H](CN(C)C(=O)Cc2ccccn2)Oc2ncc(-c3ccncc3)cc2C1=O	6
CCN(CC)CCNc1nc(-c2ccccc2)nnc1C(F)(F)F	44*
C[C@@H]1CN([C@H](C)CO)S(=O)(=O)c2ccc(-c3ccncc3)cc2O[C@H]1CN(C)C(=O)Nc1ccc(F)cc1	-40
COc1ccc(N2CC(O)=C(c3nc4ccccc4s3)C2=N)c(OC)c1	-102
O=C(Nc1ccc(Br)c(Cl)c1)c1ccco1	-144
C[C@H](CO)N1C[C@H](C)[C@@H](CN(C)C(=O)c2ccccc2)Oc2cc(/C=C/c3ccccc3)ccc2S1(=O)=O	-13
C[C@H](CO)N1C[C@H](C)[C@@H](CN(C)C(=O)c2ccc(F)cc2)Oc2ncc(C3=CCCCC3)cc2C1=O	-3
COCC(=O)N(C)C[C@@H]1Oc2ncc(/C=C/c3ccccc3)cc2C(=O)N([C@H](C)CO)C[C@@H]1C	-1
C[C@H](CO)N1C[C@H](C)[C@@H](CN(C)S(=O)(=O)c2cccc(F)c2)Oc2ncc(C#CC3(O)CCCC3)cc2C1=O	10
O=C(NNS(=O)(=O)c1ccc(Cl)cc1)c1cccs1	-116
C[C@@H]1CN([C@H](C)CO)S(=O)(=O)c2ccc(-c3ccncc3)cc2O[C@@H]1CN(C)Cc1cncnc1	-15
CC(=O)N(C)C[C@H]1Oc2cc(C#C[C@@H](C)O)ccc2S(=O)(=O)N([C@@H](C)CO)C[C@@H]1C	-5
COc1ccccc1-c1ccc2c(c1)O[C@H](CN(C)C(=O)c1ccncc1)[C@H](C)CN([C@@H](C)CO)S2(=O)=O	-52
C[C@H]1CN([C@@H](C)CO)S(=O)(=O)c2ccc(C#CC3(O)CCCC3)cc2O[C@@H]1CN(C)C(=O)Nc1ccc(F)cc1	-44
C[C@@H]1CN([C@@H](C)CO)C(=O)c2cc(C#Cc3ccccc3F)cnc2O[C@@H]1CN(C)C(=O)C1CCOCC1	1
C[C@@H]1CN([C@H](C)CO)C(=O)c2cc(Br)cnc2O[C@H]1CN(C)C(=O)NC1CCCC1	4
CCN(CC)S(=O)(=O)c1ccc(NS(=O)(=O)c2ccc(C)c(C)c2)cc1	-183
O=C(N/N=C/c1sc2ccccc2c1O)c1ccccc1	41*
CCC(=O)Nc1ccc2c(c1)OC[C@@H](C)N(Cc1ccccc1F)C[C@@H](C)[C@@H](OC)CN(C)C2=O	-1
COC(=O)[C@@H]1Cc2c([nH]c3ccccc23)C(C)(C)N1C(=O)CCl	32*
COc1ccc(Cn2c(SCc3ccccc3C)nc3cc(OC)c(OC)cc3c2=N)cc1	62*
C[C@H](O)C#Cc1ccc2c(c1)O[C@H](CN(C)Cc1ccc(-c3ccccc3)cc1)[C@@H](C)CN([C@H](C)CO)S2(=O)=O	49*
Cc1ccc(C)c(S(=O)(=O)Nc2cc3c4c(c2)CCC(=O)N4CCC3)c1	-218
C/C(=N\NC(=O)C(C)Oc1ccc([N+](=O)[O-])cc1)c1ccccn1 (stereo not given)	32*
C[C@@H]1CN([C@@H](C)CO)C(=O)Cc2cc(NC(=O)Nc3ccc(C(F)(F)F)cc3)ccc2O[C@@H]1CN(C)C(=O)Nc1cccc2ccccc12	-265
SMILES	miR-122 inh
C[C@@H]1CN([C@H](C)CO)C(=O)c2cc(C#C[C@@H](C)O)cnc2O[C@H]1CN(C)Cc1cncnc1	3
C[C@@H]1CN([C@@H](C)CO)C(=O)c2cc(C3=CCCCC3)cnc2O[C@@H]1CN(C)C(=O)c1ccc(F)cc1	4
COc1ccc(C#Cc2cnc3c(c2)C(=O)N([C@H](C)CO)C[C@H](C)[C@H](CN(C)S(=O)(=O)c2ccc(C)cc2)O3)cc1OC	10
C[C@H](CO)N1C[C@H](C)[C@H](CN(C)Cc2ccc(C(=O)Nc3ccccc3N)cc2)Oc2ccc(NC(=O)Nc3ccc(F)cc3)cc2CC1=O	-267
Cc1ccc(CN2CCSc3ccc(C(=O)NCc4ccco4)cc32)cc1	-100
COc1ccc(NC(=O)Nc2ccc3c(c2)OC[C@H](C)NC[C@H](C)[C@H](OC)CN(C)C3=O)cc1	-1
C/C=C/c1cnc2c(c1)C(=O)N([C@@H](C)CO)C[C@@H](C)[C@H](CN(C)S(=O)(=O)c1ccc(C)cc1)O2	1
CC(=O)N(C)C[C@H]1Oc2cc(/C=C/c3ccccc3)ccc2S(=O)(=O)N([C@@H](C)CO)C[C@H]1C	34*
COc1ccc(-c2cnc3c(c2)C(=O)N([C@H](C)CO)C[C@H](C)[C@@H](CN(C)C(=O)C2CCOCC2)O3)cc1	3
C[C@H](O)C#Cc1ccc2c(c1)O[C@H](CN(C)CC1CCOCC1)[C@H](C)CN([C@@H](C)CO)S2(=O)=O	5
COC(=O)C[C@H]1CC[C@@H]2[C@@H](COc3ccc(NC(=O)c4cscn4)cc3C(=O)N2C)O1	45*
Cc1sc(NC(=O)c2ccccc2)c(C(c2ccc(Cl)cc2)N2CCN(CCO)CC2)c1C (stereo not given)	-95
S=C(NCC1CCCCC1)Nc1ccc(Oc2ccccc2)cc1	-117
CCCC#Cc1ccc2c(c1)O[C@H](CN(C)C(=O)NCCC)[C@@H](C)CN([C@@H](C)CO)S2(=O)=O	-16
CC(C)CC#Cc1ccc2c(c1)O[C@H](CN(C)C(=O)NC1CCCC1)[C@H](C)CN([C@H](C)CO)S2(=O)=O	-4
